The list is not random: actives were taken first. Their share in the collection is about 6.9%.
JMJD2A Tudor inh: JMJD2A Tudor domain (human) inhibition; O75164; AlphaScreen JMJD2A-Tudor / H3K4me3 peptide binding; Potency, µM (highest dose often 114 µM), usual class: inhibitors; 4.4% of 390,000 active; AID 504339; also: nearly all actives have a fitted effect of over 50% in size
VDR inhibitor: blocks the human vitamin D receptor; Potency, µM, actives largely listed as inhibitors; 0.93% of 400,000 active; VDR-SRC2-3 peptide fluorescence polarization, 2 h; P11473
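After 23 nl compound addition and a short centrifugation, plates sat for 2 hours at ambient temperature; polarization of fluorescence then indicated loss of VDR binding to peptide SRC2-3.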
PLK1 PBD block: blocks phosphopeptide binding to human PLK1 polo-box domain. P53350. Plk1 PBD binding of FITC phosphopeptide, fluorescence polarization. Potency, µM, most hits filed as inhibitors. 2.8% of 360,000 active. AID 720504; also: series mostly up to about 57 µM; nearly all actives have a fitted effect of over 65% in size
Target sequence (P53350 whole entry, looked up, the tested form may be a part): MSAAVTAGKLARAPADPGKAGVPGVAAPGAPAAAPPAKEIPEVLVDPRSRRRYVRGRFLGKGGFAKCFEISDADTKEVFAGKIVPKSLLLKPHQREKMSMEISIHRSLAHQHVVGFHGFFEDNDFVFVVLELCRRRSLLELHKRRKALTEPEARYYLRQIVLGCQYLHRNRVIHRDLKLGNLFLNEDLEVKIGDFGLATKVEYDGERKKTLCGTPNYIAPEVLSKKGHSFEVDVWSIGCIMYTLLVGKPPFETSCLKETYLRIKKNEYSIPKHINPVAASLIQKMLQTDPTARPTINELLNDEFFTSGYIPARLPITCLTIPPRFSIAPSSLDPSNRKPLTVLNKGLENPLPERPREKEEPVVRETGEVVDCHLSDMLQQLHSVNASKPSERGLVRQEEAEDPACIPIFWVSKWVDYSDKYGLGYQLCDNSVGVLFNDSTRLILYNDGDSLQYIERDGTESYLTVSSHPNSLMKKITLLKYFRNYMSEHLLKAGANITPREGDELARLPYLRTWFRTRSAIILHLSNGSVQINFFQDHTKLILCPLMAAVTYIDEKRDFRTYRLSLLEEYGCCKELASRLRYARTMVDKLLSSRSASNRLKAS
BAZ2B inh: inhibitors of human BAZ2B bromodomain. AlphaScreen BAZ2B-H3K14Ac peptide displacement. 4.4% of 360,000 active. AID 504333. Potency, µM (titrated, usually from 114 µM), most hits filed as inhibitors. Q9UIF8; also: nearly all actives have a fitted effect of over 60% in size
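AlphaScreen displacement: compounds (up to 110uM) incubated 30 min at room temperature with a preformed 50 nM BAZ2B/50 nM biotinylated H3K14Ac peptide complex in PBS pH 7.4 with Tween-20. Donor and acceptor beads at 10 ug/mL final added, 20 min light-protected before reading.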
L3MBTL1 inh: blocks human L3MBTL1; 0.66% of 230,000 active; AlphaScreen L3MBTL1–H3K9me1 peptide binding; Potency, µM (highest dose often 57.1 µM), most hits filed as inhibitors; also: nearly all actives have a fitted effect of over 60% in size
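Read-out is AlphaScreen signal from streptavidin donor and nickel chelate acceptor beads (10 ug/mL final each) bridging L3MBTL1 (50 nM) and biotinylated K9-monomethylated H3(1-15) peptide (75 nM), after 30 min compound exposure at room temperature.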
HP1b binding inh: inhibitors of HP1-beta chromodomain binding to methylated histone tails | AlphaScreen HP1-beta / biotin-H3K9me3 peptide binding | Potency, µM (titrated, usually from 114 µM), usual class: inhibitors | 0.56% of 390,000 active; also: nearly all actives have a fitted effect of over 70% in size
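HP1-beta protein (50 nM final) preincubated 30 min at room temperature with biotinylated H3(1-18)K9me3 peptide (50 nM) in PBS pH 7.4, 0.01% Tween-20, then compound added for 30 min. AlphaScreen streptavidin donor/nickel chelate acceptor beads (10 ug/mL final), 30 min dark, luminescence read.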
Large screens that a line does not name were inactive. Calls follow the shape of the dose curve; as a rule, active = well fitted curve in the direction sought with a large enough effect; inconclusive = small, poorly fitted or top-dose-only effect, or another doubt; inactive = no such curve, though single readings can be large; an effect the other way counts as inactive or inconclusive.

CC(C)CCOc1ccc(C(=O)N2CCCC2C(=O)O)cc1 (stereo not drawn)	none
CCOc1ccc(C(=O)Nc2ccc3c(c2)CCCN3S(=O)(=O)c2ccc(C)cc2)cc1	none (no result: PLK1 PBD block, L3MBTL1 inh)
CCOc1ccc(C(=O)OCc2cc(=O)n3cc(C)sc3n2)cc1	none (no result: PLK1 PBD block, L3MBTL1 inh)
COc1cc(/C=C2\SC(=O)N(c3ccc(Cl)cc3)C2=O)cc([N+](=O)[O-])c1O	JMJD2A Tudor inh 7.9µM, PLK1 PBD block inconclusive, BAZ2B inh 7.1µM, L3MBTL1 inh inconclusive, HP1b binding inh inconclusive
COc1ccc(C)cc1-n1c(-c2ccc(Cl)cc2)cc2c1CC(C)(C)CC2=O	JMJD2A Tudor inh inconclusive, BAZ2B inh inconclusive (no result: PLK1 PBD block, L3MBTL1 inh)
Cc1ccc(-c2csc(NC(=O)CCCc3cccs3)n2)cc1	PLK1 PBD block 17µM
FC(F)(F)c1ccc(/C=N/n2c(COc3ccccc3)n[nH]c2=S)cc1	JMJD2A Tudor inh inconclusive, PLK1 PBD block 27µM, BAZ2B inh inconclusive (no result: L3MBTL1 inh)
CCN(CC)CCC(=O)c1ccc(F)cc1	PLK1 PBD block 11µM
CC(=O)NCCn1c(SCc2cccc([N+](=O)[O-])c2)nc2ccccc2c1=O	none (no result: L3MBTL1 inh)
Cc1cccc(C(=O)NNC2=C(C(=O)C(F)(F)F)CCC2)c1O	JMJD2A Tudor inh 79µM, PLK1 PBD block inconclusive, BAZ2B inh 18µM (no result: L3MBTL1 inh)
CC(C)(C)OC(=O)N[C@@H](Cc1ccccc1)c1nnc(SCC(N)=O)o1	none
Cn1c(SCC(=O)NC2CCCC2)nnc1-c1ccccn1	BAZ2B inh inconclusive (no result: L3MBTL1 inh)
O=C(CSc1nccc(=O)[nH]1)N1CCN(c2ccccc2)CC1	JMJD2A Tudor inh inconclusive, VDR inhibitor inconclusive, PLK1 PBD block 17µM, BAZ2B inh 79µM
Cc1oc(-c2cc(F)ccc2F)nc1CN1CCN(c2cnccn2)CC1	BAZ2B inh 71µM
COc1ccc(C2C(C(C)=O)=C(O)C(=O)N2CCc2ccccc2)c(OC)c1 (stereo not drawn)	JMJD2A Tudor inh 31.6µM, BAZ2B inh inconclusive (no result: L3MBTL1 inh)
CN(C)c1ccc(N=Nc2cccc(F)c2)cc1	JMJD2A Tudor inh 8.9µM, BAZ2B inh 4.5µM, HP1b binding inh 6.3µM (no result: L3MBTL1 inh)
COc1ccc(C2=CC3=C(Br)C(=O)C(C)(OC(=O)c4ccco4)C(=O)C3=CO2)cc1 (stereo not drawn)	JMJD2A Tudor inh 28µM, VDR inhibitor 79µM, PLK1 PBD block 9.5µM, BAZ2B inh 45µM, HP1b binding inh inconclusive (no result: L3MBTL1 inh)
Cc1ccccc1-c1cc(N(C)Cc2ccco2)ncn1	VDR inhibitor 44.7µM (no result: JMJD2A Tudor inh, PLK1 PBD block, BAZ2B inh, L3MBTL1 inh, HP1b binding inh)
CCOC(=O)c1cc(-c2ccc(C)cc2)nn1Cc1ccccc1	none (no result: PLK1 PBD block, BAZ2B inh, L3MBTL1 inh)
COc1ccc(Cl)c2sc(N(CCN(C)C)C(=O)CCS(=O)(=O)c3ccc(C)cc3)nc12	none
CCOC(=O)c1sc(=S)n(CC)c1N	none
COc1cccc(-c2cc(N(C)Cc3ccco3)ncn2)c1	VDR inhibitor 44.7µM (no result: JMJD2A Tudor inh, PLK1 PBD block, BAZ2B inh, L3MBTL1 inh, HP1b binding inh)
CN(C)c1ccc(N=Nc2cccc3ccoc23)cc1	JMJD2A Tudor inh 25µM, BAZ2B inh 5.6µM, L3MBTL1 inh 10µM, HP1b binding inh 18µM
Cc1ccc(C)c(/C(O)=C2/C(=O)C(=O)N(CCN3CCOCC3)C2c2ccc(C)o2)c1 (stereo not drawn)	JMJD2A Tudor inh inconclusive
CC(=O)NC(c1ccc2ccccc2c1)c1ccc2cccnc2c1O (stereo not drawn)	JMJD2A Tudor inh 25µM, BAZ2B inh 28µM, L3MBTL1 inh inconclusive
O=C(NCCc1ccccc1Cl)c1cc2ccccn2n1	none (no result: PLK1 PBD block, L3MBTL1 inh)
O=C(CCCCn1c(=O)c2ccccc2n(CC(=O)Nc2ccc(F)cc2F)c1=O)NCCc1ccccc1	none (no result: PLK1 PBD block, L3MBTL1 inh)
CC1CC(=O)Nc2ccccc2N1C(=O)CSc1nnnn1C(C)C (stereo not drawn)	VDR inhibitor inconclusive
O=C(NC(=S)Nc1ccc(S(=O)(=O)Nc2nccs2)cc1)c1ccccc1	none
Cc1cc(Cl)cc(C)c1OCCOCCNCc1ccccc1	JMJD2A Tudor inh 22µM, BAZ2B inh inconclusive
Cc1nn(-c2ccccc2)c(C)c1/C=N/Nc1nc2ccccc2[nH]1	JMJD2A Tudor inh 56µM, BAZ2B inh inconclusive, HP1b binding inh inconclusive
COc1cc(NC(=O)C(CC(C)C)NS(=O)(=O)c2ccc3c(c2)oc(=O)n3C)c(C(=O)O)cc1OC (stereo not drawn)	none (no result: PLK1 PBD block, L3MBTL1 inh)
